Data published in the supplement of paper PMC10849652.
The full data set covers some 8,800 targets. This sample favours those with a hit. About 0.5% of all pairs of compound and target were hits.

What was measured:
Experiment in all cases: log2 fold change, soluble protein after heating vs DMSO (PISA); higher = thermal stabilisation; K562 lysate, 10 uM; active = over 0.2 and 3.5 SD of the protein, either way, in both replicates (recomputed)
[1] = compound: NCC(=O)Nc1ccc(-n2nc(C(F)(F)F)cc2-c2ccc3c(ccc4ccccc43)c2)cc1
Procedure, shortened: (§1)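 A 30 min treatment with 10 μM compound was applied to crude K562 extract at 1 mg/mL protein in PBS pH 7.4 with 1 mM MgCl2. Heating for 3 min spanned 48°C-58°C, after which aliquots were pooled, adjusted to 0.5% NP-40 at 4°C and spun at 21,000xg for 90 min. TMTpro 16plex LC-MS/MS of the supernatant, with channel sums equalised, gave values recorded as log-two fold change in thermal stability against solvent controls, from duplicates.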

vorinostat = compound: O=C(CCCCCCC(=O)Nc1ccccc1)NO [vorinostat]
Procedure, shortened: as §1

silmitasertib = compound: O=C(O)c1ccc2c(c1)nc(Nc1cccc(Cl)c1)c1ccncc12 [silmitasertib]
Procedure, shortened: as §1

[2] = compound: O=C1NC(=O)C(c2cnc3ccccn23)=C1c1cn2c3c(cc(F)cc13)CN(C(=O)N1CCCCC1)CC2
Procedure, shortened: as §1

entospletinib = compound: c1cn2cc(-c3ccc4cn[nH]c4c3)nc(Nc3ccc(N4CCOCC4)cc3)c2n1 [entospletinib]
Procedure, shortened: as §1

Measured: log2 fold change

FREM2 (UniProt Q5SZK8)
Sequence of UniProt Q5SZK8 (Q5SZK8 whole entry, looked up): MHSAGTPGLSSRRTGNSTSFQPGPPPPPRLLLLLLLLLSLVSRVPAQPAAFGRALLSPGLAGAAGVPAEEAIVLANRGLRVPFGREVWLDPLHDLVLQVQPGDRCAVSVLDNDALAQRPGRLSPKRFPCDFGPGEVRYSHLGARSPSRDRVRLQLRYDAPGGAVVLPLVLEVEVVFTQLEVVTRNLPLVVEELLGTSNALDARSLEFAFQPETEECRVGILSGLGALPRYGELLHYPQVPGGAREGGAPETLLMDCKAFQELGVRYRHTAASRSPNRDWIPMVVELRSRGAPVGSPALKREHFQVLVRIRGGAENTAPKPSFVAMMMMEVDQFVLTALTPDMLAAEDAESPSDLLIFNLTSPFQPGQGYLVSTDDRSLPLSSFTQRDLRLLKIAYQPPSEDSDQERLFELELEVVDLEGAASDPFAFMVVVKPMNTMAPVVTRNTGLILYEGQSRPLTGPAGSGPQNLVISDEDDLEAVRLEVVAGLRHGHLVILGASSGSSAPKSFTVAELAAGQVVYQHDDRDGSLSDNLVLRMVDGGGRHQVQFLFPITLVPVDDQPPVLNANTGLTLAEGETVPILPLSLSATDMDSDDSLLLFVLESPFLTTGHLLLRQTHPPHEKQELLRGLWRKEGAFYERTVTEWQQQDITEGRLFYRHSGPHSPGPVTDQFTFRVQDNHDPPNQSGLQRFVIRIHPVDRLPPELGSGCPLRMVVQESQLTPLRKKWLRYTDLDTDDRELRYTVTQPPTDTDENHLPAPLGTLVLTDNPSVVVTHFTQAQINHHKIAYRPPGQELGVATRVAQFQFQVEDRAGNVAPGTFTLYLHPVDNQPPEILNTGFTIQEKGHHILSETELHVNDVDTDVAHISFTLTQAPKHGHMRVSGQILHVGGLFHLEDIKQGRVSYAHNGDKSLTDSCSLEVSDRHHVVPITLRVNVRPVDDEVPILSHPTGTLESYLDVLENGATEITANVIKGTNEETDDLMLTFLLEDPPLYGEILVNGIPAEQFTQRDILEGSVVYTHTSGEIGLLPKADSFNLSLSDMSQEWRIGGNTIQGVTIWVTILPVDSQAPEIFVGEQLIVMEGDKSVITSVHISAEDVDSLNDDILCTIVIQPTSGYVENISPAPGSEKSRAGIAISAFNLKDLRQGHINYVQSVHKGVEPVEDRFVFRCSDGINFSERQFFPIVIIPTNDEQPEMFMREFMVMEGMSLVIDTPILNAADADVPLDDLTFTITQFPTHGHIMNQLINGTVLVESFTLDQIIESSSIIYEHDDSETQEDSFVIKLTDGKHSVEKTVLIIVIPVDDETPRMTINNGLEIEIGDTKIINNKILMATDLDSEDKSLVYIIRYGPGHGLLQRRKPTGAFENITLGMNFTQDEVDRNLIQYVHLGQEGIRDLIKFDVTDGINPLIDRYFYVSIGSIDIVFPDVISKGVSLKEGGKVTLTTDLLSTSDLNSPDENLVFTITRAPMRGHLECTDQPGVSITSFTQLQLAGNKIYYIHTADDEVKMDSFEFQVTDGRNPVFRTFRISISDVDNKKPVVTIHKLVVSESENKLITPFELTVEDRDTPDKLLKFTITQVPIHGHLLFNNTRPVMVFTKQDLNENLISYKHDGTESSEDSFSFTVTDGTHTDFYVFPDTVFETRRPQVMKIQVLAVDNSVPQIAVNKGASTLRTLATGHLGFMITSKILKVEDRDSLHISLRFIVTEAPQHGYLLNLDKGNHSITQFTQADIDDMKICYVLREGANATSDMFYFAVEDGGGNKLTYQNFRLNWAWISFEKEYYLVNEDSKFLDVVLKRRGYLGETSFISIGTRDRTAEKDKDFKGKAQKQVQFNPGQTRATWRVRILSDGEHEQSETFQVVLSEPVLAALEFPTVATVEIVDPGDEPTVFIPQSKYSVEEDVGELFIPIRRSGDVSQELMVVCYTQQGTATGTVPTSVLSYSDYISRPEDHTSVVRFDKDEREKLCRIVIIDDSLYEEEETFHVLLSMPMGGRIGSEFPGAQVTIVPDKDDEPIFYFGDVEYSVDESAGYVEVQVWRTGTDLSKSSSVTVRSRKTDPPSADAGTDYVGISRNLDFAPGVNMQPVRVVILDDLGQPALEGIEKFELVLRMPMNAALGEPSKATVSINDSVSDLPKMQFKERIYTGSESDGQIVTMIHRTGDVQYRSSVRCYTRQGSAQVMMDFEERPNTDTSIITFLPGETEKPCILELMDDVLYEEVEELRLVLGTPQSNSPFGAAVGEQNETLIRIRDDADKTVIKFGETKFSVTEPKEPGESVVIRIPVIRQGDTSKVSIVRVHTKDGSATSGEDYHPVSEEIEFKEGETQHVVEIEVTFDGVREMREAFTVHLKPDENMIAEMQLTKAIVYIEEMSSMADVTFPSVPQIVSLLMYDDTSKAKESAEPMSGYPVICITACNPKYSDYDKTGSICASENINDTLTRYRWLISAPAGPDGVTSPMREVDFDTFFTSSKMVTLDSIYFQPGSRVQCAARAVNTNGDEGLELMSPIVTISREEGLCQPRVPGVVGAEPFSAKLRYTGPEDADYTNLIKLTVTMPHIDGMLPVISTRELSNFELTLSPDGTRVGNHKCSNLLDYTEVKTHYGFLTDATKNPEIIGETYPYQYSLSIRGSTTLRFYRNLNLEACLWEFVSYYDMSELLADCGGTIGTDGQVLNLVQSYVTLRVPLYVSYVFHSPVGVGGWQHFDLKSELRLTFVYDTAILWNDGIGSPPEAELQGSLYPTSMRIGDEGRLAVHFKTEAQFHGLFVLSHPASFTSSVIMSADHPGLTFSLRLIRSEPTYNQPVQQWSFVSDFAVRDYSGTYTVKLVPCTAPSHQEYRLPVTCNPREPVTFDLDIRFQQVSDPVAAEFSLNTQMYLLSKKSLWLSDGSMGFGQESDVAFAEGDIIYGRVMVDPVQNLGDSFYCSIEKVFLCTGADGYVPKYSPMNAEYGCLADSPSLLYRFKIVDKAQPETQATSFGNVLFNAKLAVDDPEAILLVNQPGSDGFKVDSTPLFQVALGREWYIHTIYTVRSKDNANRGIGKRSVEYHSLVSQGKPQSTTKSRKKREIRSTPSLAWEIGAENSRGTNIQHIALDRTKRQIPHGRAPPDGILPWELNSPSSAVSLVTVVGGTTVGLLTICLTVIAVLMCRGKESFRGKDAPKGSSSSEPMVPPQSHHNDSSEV
inactive: [1] 0.094 | vorinostat 0.048 | silmitasertib 0.085 | [2] -0.11 | entospletinib -0.003

DTYMK (UniProt P23919)
inactive: [1] -0.022 | silmitasertib 0.071 | [2] -0.023 | entospletinib 0.061
active: vorinostat -0.294

EDC3 (UniProt Q96F86)
inactive: [1] 0.02 | silmitasertib 0 | [2] -0.026 | entospletinib 0.013
active: vorinostat -0.277

FAM76B (UniProt Q5HYJ3)
inactive: [1] -0.018 | vorinostat 0.026 | silmitasertib 0 | [2] 0.012 | entospletinib -0.014

GCDH (UniProt Q92947)
Sequence of UniProt Q92947 (Q92947 whole entry, looked up): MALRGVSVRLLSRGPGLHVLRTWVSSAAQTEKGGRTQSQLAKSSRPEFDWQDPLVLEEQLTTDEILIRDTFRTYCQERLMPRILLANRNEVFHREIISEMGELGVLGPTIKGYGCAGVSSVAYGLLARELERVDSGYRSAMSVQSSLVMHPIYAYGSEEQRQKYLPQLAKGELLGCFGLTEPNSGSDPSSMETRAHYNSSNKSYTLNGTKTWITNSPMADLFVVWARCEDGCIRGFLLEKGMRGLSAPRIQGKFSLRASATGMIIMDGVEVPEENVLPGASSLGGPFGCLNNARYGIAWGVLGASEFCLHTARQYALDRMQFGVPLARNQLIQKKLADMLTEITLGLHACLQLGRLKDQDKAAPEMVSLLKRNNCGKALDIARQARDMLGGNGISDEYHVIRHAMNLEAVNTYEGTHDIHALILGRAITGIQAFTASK
inactive: [1] 0.004 | silmitasertib 0.161 | [2] 0.187 | entospletinib 0.046
active: vorinostat 0.34

FYN (UniProt P06241)
Sequence of UniProt P06241 (P06241 whole entry, looked up): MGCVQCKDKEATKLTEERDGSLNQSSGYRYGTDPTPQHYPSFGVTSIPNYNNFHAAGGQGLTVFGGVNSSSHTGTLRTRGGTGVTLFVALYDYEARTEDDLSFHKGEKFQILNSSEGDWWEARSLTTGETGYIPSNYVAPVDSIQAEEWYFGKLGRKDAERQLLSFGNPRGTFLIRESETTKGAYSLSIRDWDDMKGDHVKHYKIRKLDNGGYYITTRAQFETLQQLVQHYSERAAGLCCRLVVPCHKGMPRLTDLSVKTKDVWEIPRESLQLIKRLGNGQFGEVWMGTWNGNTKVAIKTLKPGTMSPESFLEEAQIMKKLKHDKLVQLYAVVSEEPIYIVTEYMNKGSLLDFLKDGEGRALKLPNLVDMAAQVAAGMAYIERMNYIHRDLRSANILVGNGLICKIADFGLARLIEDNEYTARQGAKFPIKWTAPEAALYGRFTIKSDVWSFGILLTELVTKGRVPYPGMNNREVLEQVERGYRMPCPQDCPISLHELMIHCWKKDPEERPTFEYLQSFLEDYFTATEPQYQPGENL
inactive: [1] -0.047 | vorinostat 0.091 | silmitasertib -0.001 | [2] -0.027 | entospletinib 0.156

GAPDH (UniProt P04406)
Sequence of UniProt P04406 (P04406 whole entry, looked up): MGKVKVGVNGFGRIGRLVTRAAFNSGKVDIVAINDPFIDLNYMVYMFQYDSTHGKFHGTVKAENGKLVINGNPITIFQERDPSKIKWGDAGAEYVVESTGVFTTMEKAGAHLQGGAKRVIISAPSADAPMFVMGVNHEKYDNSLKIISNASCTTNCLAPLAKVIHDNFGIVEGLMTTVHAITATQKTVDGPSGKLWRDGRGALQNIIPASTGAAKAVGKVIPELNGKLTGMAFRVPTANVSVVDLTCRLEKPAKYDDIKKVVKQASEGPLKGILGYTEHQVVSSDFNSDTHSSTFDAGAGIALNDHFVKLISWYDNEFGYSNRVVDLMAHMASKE
active: vorinostat 0.309
inactive: [1] 0 | silmitasertib -0.033 | [2] 0.014 | entospletinib 0.003

EIF2B4 (UniProt Q9UI10)
Sequence of UniProt Q9UI10 (Q9UI10 whole entry, looked up): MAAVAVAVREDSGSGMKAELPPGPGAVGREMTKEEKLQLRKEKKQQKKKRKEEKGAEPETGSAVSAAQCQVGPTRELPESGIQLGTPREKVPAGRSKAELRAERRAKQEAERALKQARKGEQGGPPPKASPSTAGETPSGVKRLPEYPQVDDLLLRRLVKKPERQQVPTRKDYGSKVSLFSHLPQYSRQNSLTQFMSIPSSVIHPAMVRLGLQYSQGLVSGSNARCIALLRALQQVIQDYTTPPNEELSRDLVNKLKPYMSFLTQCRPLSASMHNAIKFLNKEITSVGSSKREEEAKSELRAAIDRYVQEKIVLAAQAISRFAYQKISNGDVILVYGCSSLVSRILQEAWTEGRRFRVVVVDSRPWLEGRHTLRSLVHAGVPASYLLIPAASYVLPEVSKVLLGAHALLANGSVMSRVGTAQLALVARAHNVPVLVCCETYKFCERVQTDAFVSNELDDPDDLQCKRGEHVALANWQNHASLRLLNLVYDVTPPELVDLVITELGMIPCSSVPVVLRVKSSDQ
inactive: [1] 0.028 | vorinostat -0.135 | silmitasertib 0.013 | [2] -0.006 | entospletinib -0.05

EDC4 (UniProt Q6P2E9)
active: vorinostat -0.453
inactive: [1] 0.045 | silmitasertib 0.011 | [2] 0.004 | entospletinib 0.02
